Records with an inconclusive call do not appear. The source made the active and inactive calls. Rule for the calls: active = hit-call score of the fitted dose curve at least 0.9, where 1 is the maximum; inconclusive = response in the unintended direction; inactive = score below 0.9.
The compounds below were run on zebrafish Peroxisome Proliferator-activated Receptor gamma (PPARg), gene 557037 (assay: ATG_zfPPARg_EcoTox2: Attagene TRANS-FACTORIAL EcoTox-2 HepG2 Assay for zebrafish Peroxisome Proliferator-activated Receptor gamma (PPARg)).
Protocol: ATG_EcoTox2 is a cell-based, multiplexed assay created by modifying the existing Attagene TRANS-FACTORIAL system to include a panel of nuclear receptors from some or all the following species: human (Homo sapiens), african clawed frog (Xenopus laevis), rainbow trout (Oncorhynchus mykiss), japanese medaka (Oryzias latipes), and zebrafish (Danio rerio). The ECOTOX2-FACTORIAL format uses HepG2, a human liver cell line, with measurements taken at 24 hours after chemical dosing in a 24-well plate. ATG_zfPPARg_EcoTox2 is one of 29 assay components calculated in the ATG_EcoTox2 assay. It is designed to make measurements of mRNA induction, a form of inducible reporter, as detected with fluorescence intensity signals by Reverse transcription polymerase chain reaction (RT-PCR) and Capillary electrophoresis technology.The assay endpoint ATG_zfPPARg_EcoTox2 was analyzed in the positive analysis fitting direction relative to DMSO as the negative control and baseline of activity. Using a type of inducible reporter, measures of mRNA for gain-of-signal activity can be used to understand the reporter gene at the transcription factor-level as they relate to the gene PPARg. Furthermore, this assay endpoint can be referred to as a primary readout, because this assay has produced multiple assay endpoints where this one serves a reporter gene function. To generalize the intended target to other relatable targets, this assay endpoint is annotated to the nuclear receptor intended target family, where the subfamily is non-steroidal.
Human liver HepG2 cells are transiently transfected with multiple reporter transcription units (MRTUs) in 6-well plates using FuGene 6 reagent (Roche; 3 ml FuGene/1 mg DNA). The MRTU constructs are regulated by a cis-regulating element (promoter). Each RTU expresses a GAL4-UAS that regulates the transcription of a nearby target reporter gene sequence. A major difference between the CIS and TRANS system is that in CIS activities of endogenous TFs are measured, whereas the TRANS assay evaluates changes in activities of exogenous, chimeric NR-Gal4 proteins. […] At the end of 24 hour incubation, total RNA was isolated using TriZol reagent (Invitrogen). The isolated RNA is then reverse-transcribed using oligo(dT) primer and Mo-MLV reverse transcriptase (Invitrogen) with DNAse I (Ambion) treatment for 30 min. The one-tenth of the produced cDNA was amplified by PCR using Taq DNA polymerase (Invitrogen) and two reporter sequence-specific primers. The PCR products were fluorescently labeled by primer extension with 6-arboxyfluorescein (6-FAM) 5'-labeled reporter sequence-specific primer (2 min at 95 C, 20 s at 68 C and 10 min at 72 C) and these products were digested with 5U of HpaI (New England Biolabs) for 2h at 37 C. The fragments were purified using Qiaquick PCR columns (Qiagen), analyzed on an ABI 3130xL genetic analyzer (Applied Biosystems) with peak positions identified by using a set of X-rhodamine (ROX)-labeled MapMarker1000 molecular weight standards (BioVentures). The raw capillary electrophoresis data was processed using Attagraph software (Attagene).

Structure (SMILES) | outcome | AC50
CC(C)OC(=O)C(C)(C)Oc1ccc(C(=O)c2ccc(Cl)cc2)cc1 | inactive | 
CC(C)(Oc1ccc(Cl)cc1)C(=O)O | inactive | 
Cc1ccc(C)c(OCCCC(C)(C)C(=O)O)c1 | inactive | 
Cc1cccc(Nc2cc(Cl)nc(SCC(=O)O)n2)c1C | inactive | 
CN(CCOc1ccc(CC2SC(=O)NC2=O)cc1)c1ccccn1 (stereo not given) | inactive | 
Cc1nc(-c2ccc(C(F)(F)F)cc2)sc1C(=O)NCc1ccc(OC(C)(C)C(=O)O)cc1 |  | 21.3 µM (active)
C=C(c1ccc(C(=O)O)cc1)c1cc2c(cc1C)C(C)(C)CCC2(C)C |  | 2.23 µM (active)
C[C@@H]1C[C@H]2[C@@H]3CCC4=CC(=O)C=C[C@]4(C)[C@@]3(F)[C@@H](O)C[C@]2(C)[C@@]1(O)C(=O)COP(=O)(O)O | inactive | 
Cc1c(C)c2c(c(C)c1O)CCC(C)(COc1ccc(CC3SC(=O)NC3=O)cc1)O2 (stereo not given) | inactive | 
C[C@]12C=CC(=O)C=C1CC[C@@H]1[C@@H]2C(=O)C[C@@]2(C)[C@H]1CC[C@]2(O)C(=O)CO | inactive | 
